Rv3671c protease: inhibits the M. tuberculosis serine protease Rv3671c; P9WHR9; inhibition, % at 5.96 µM; 320,000 compounds, 0.048% hits; AID 2606; in the data active means inhibition above about 38%;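 further: extracellular domain of Rv3671c used as enzyme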
Mtb UGM inh: Mtb UDP-galactopyranose mutase inhibition. 320,000 compounds, 0.06% hits. purified UGM, fluorescence polarization probe displacement. AID 504406. P9WIQ1. inhibition, % at 10 µM; in the data active means inhibition above about 10%, passing the limit was not always enough; inconclusive means no clear call, values can overlap the other calls
Mtb FBA inh: Mtb fructose-bisphosphate aldolase inhibition; P9WQA3; purified M. tuberculosis FBA, fluorescence read-out; inhibition, % at 1 µM; 360,000 compounds, 2.3% hits; in the data active means inhibition above about 27%
Mtb bLac sens: beta-lactam sensitization of Mtb H37Rv | M. tuberculosis H37Rv growth with meropenem, percent inhibition | 330,000 compounds, 0.27% hits | AID 434955 | inhibition, % at 25 µM; call rule not given here;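 further: growth measured after seven days incubation then overnight dye step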
RecA splice inh: blocks M. tuberculosis RecA intein splicing; P9WHJ3; cell-free RecA intein splicing, fluorescence; inhibition, % (concentration not given with the values); 290,000 compounds, 0.75% hits; in the data active means inhibition above about 30%; inconclusive means no clear call, values can overlap the other calls
Target sequence (P9WHJ3 whole entry, looked up, canonical isoform): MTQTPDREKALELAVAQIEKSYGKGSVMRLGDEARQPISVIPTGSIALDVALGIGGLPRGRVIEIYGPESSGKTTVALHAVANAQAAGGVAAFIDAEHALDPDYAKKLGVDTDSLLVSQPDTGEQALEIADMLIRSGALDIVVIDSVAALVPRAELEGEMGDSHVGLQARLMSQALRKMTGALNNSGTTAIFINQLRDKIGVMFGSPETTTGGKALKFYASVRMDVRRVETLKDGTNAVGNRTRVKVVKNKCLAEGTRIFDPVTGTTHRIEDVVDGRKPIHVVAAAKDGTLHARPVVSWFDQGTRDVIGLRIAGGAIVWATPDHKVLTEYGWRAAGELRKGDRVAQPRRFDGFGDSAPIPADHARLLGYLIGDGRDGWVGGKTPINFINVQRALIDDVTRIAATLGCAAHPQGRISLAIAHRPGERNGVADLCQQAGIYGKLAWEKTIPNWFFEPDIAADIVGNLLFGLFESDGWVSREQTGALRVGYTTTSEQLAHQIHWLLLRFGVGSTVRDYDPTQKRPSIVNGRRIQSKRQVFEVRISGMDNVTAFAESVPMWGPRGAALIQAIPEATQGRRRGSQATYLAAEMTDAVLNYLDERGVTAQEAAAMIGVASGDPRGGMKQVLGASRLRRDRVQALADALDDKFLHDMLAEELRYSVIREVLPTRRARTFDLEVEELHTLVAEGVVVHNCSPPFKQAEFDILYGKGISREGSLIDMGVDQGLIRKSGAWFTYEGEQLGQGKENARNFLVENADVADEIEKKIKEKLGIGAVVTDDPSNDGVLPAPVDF
GDH-TPI inh: GDH-TPI coupled enzyme inhibition counter-screen; GDH-TPI coupled enzyme counterscreen, NADH absorbance; inhibition, % at 4.8 µM; 360,000 compounds, 1.2% hits; AID 588335; in the data active means inhibition above about 30%
Each line names hits and unclear results; the compound was inactive in the other large screens. In the library only some 4% were active in any assay of this set; here they are far more common.

CC1(C)CC(=O)C(C=Nc2ccccc2)=C(O)C1	none
O=C(NC1=NCCS1)c1ccc(-c2ccc(Cl)cc2)o1	Mtb FBA inh 136, GDH-TPI inh 55
Cc1noc(C)c1CSCC(=O)Oc1ccc(N(C)S(=O)(=O)c2ccc(Cl)cc2)cc1	RecA splice inh 40.1
COc1ccc(C=NNC(=O)c2ccccc2NS(=O)(=O)c2cccs2)cc1O	none (no result: RecA splice inh)
COC(=O)[C@H](CC(C)C)NC(=O)Cn1cnc2c(NCc3ccccc3)ncnc21	none (no result: Rv3671c protease, Mtb UGM inh, Mtb bLac sens, RecA splice inh)
CC1C2=C(CC(C)(C)CC2=O)NC2=C1C(=O)CC(C)(C)C2	Mtb FBA inh active
O=C(NCc1ccccn1)c1cc2c(ccc3ccccc32)oc1=O	Mtb FBA inh 172
OC(CNc1ncnc2sccc12)c1ccccc1 (stereo unspecified)	none
C=CCc1c(C)nc(C)nc1N/N=C/c1ccc(F)cc1	GDH-TPI inh 32.5
Cc1ccc(CCC(=O)NCc2ccccc2)o1	none
CCC(Cc1ccccc1)NC(=O)CCNS(=O)(=O)c1cc(Br)cnc1N (stereo unspecified)	none
CS(=O)(=O)Nc1ccc(C(=O)Nc2ccc(S(=O)(=O)Nc3nccs3)cc2)cc1	none
Cc1c(Cl)cccc1NC(=S)NC(=O)c1ccccc1	none (no result: Rv3671c protease, Mtb UGM inh, Mtb bLac sens, RecA splice inh)
Cc1ccc(NC(=O)C2CCCN(S(=O)(=O)c3c(C)noc3/C=C/N(C)C)C2)c(C)c1 (stereo unspecified)	GDH-TPI inh 35.9
Cn1cnnc1SCc1ccc(C(=O)N/N=C(/CCC(=O)O)c2ccc(C(C)(C)C)cc2)cc1	none (no result: Rv3671c protease, Mtb UGM inh, Mtb bLac sens, RecA splice inh)
O=C(NC(NC(=S)Nc1ccc(Cl)cc1Cl)C(Cl)(Cl)Cl)c1cccc([N+](=O)[O-])c1 (stereo unspecified)	RecA splice inh 37.2
Cc1cc(C)n(C(=O)c2cc3sccc3[nH]2)n1	GDH-TPI inh 33
Cc1c(CCC(=O)N2CCC(C(=O)NCCCCCC(=O)O)CC2)c(=O)oc2cc3oc4c(c3cc12)CCCC4	none
O=C(CCCN1C(=O)S/C(=C/C=C/c2ccccc2)C1=O)Nc1ccc(C(=O)O)cc1	none
O=C(O)CCn1cc(C2CC(c3ccccc3)=NN2c2ccccc2)c(-c2ccccc2)n1 (stereo unspecified)	Mtb FBA inh active
CCOC(=O)c1cnc2ccc(Br)cc2c1NCCO	none
COCCCn1c(=NC(C)=O)c(C#N)cc2c(=O)n3cccc(C)c3nc21	Mtb FBA inh active
COc1ccc(Nc2ncc3c(n2)CC(c2ccccc2)CC3=O)cc1 (stereo unspecified)	GDH-TPI inh 31
CCN(C(=O)COc1ccc(C)cc1OC)c1cccc2ccccc12	none (no result: RecA splice inh)
COC(=O)c1ccc(C(=O)Nc2ccc3nc(-c4ccncc4)[nH]c3c2)cc1	none
Cc1ccc(S(=O)(=O)Oc2ccc(C)cc2/C=N/N=C2\NC(=O)C(C)S2)cc1 (stereo unspecified)	GDH-TPI inh 38.1
Cc1cccc(NC(=O)c2ccc3[nH]c(=O)c(=O)[nH]c3c2)n1	GDH-TPI inh 31.6
O=C(N[C@H](CO)Cc1ccccc1)c1ccco1	none
COc1ccc(CNC(=O)Nc2ccc3c(c2)c(=O)n(C)n3Cc2cccc(C(F)(F)F)c2)cc1	Mtb FBA inh 127.7 (no result: Rv3671c protease, Mtb UGM inh, Mtb bLac sens, RecA splice inh)
Cc1nc2ccc(S(=O)(=O)Nc3ccc(-c4nc5cccnc5s4)cc3)cc2s1	Mtb FBA inh active
COc1ccc(OC)c(NC(=O)CSc2nncc(=O)n2N)c1	none
COc1cccc(-c2cc(C(=O)N3CCCCC3C)no2)c1 (stereo unspecified)	none
COc1cccc(OCc2ccc(C(=O)NCC3CCCO3)cc2)c1 (stereo unspecified)	none (no result: Mtb UGM inh)
Cc1cccc(C)c1NC(=O)Cc1cccs1	none
CCC(C(=O)N1CCOCC1)n1nc(C)n2c(cc3cc(C)ccc32)c1=O (stereo unspecified)	none
CN(C(=O)CN1C(=O)S/C(=C\c2ccccc2)C1=O)C1CCS(=O)(=O)C1 (stereo unspecified)	GDH-TPI inh 44.8
COc1cc(/C=C2/C(=N)N3N=C(CC(=O)N4CCOCC4)SC3=NC2=O)ccc1OCc1ccc(F)cc1	none
Cc1noc(C)c1C(=O)N1CCC1(C)C(=O)NS(=O)(=O)c1cccs1 (stereo unspecified)	none (no result: Rv3671c protease, Mtb UGM inh, Mtb bLac sens, RecA splice inh)
CCN(C(=O)CSc1nc(-c2cccs2)nc2ccccc12)C1CCS(=O)(=O)C1 (stereo unspecified)	none (no result: RecA splice inh)
O=C(Nc1ccc(-c2nc3ccccc3[nH]2)cc1)c1ccco1	GDH-TPI inh 41.9
COc1cc(O)c(C(=O)CC(=O)c2ccncc2)c(OC)c1	none (no result: Rv3671c protease, Mtb UGM inh, Mtb bLac sens, RecA splice inh)
Clc1ccc(-c2nc3ncccn3c2Cl)cc1	Mtb FBA inh active
CC(C)c1nc2oc3c(=O)[nH]cnc3c2c2c1CCC2	none
CCn1c(COc2ccc(Cl)cc2)nnc1SC1CCc2ccccc2C1=O (stereo unspecified)	RecA splice inh 62
Cc1cc(C)cc(OCC(=O)N(Cc2ccccc2)C2CCS(=O)(=O)C2)c1 (stereo unspecified)	none
O=C(/C=C/Nc1ccccc1C(=O)O)c1cccs1	none
Nc1ccc(Cc2ccccn2)cc1	none
Cc1ccc(NC(=O)c2ccccc2)cc1	none
O=S(=O)(c1cccc(-c2cn3cc(Cl)ccc3n2)c1)N1CCOCC1	none
CC1(C)CC(=O)C2=C(C1)Nc1ccccc1NC2c1nc2ccccc2[nH]1 (stereo unspecified)	GDH-TPI inh 32.2
CC(=O)c1sc(=S)n(Cc2ccccc2)c1C	none (no result: Rv3671c protease)
Fc1cc2nc(-c3ccncc3)[nH]c2cc1F	Mtb FBA inh 127.2
Cc1ccc(S(=O)(=O)NC(C)CCc2ccccc2)cc1C(N)=O (stereo unspecified)	none
COc1cc(/C=N/NC2=NS(=O)(=O)c3ccccc32)ccc1OC(C)=O	GDH-TPI inh 34.0
COc1ccc2cc3cc(C(=O)NCc4cccs4)oc3nc2c1	Mtb FBA inh active, GDH-TPI inh 31.1
Cc1ccc2[nH]c3c(=O)n(CCN4CCNCC4)cnc3c2c1	none
COCCOC(=O)C1=C(C)NC(=O)NC1c1c(Cl)nc2ccccn2c1=O (stereo unspecified)	GDH-TPI inh 31.1
Cc1ccc2nc(C3CCCCC3)c(Cc3cccc(Cl)c3)n2c1	Mtb FBA inh 145 (no result: Rv3671c protease, Mtb UGM inh, Mtb bLac sens, RecA splice inh, GDH-TPI inh)
OC(CN1CCCCC1)Cn1c2ccccc2c2ccccc21 (stereo unspecified)	none
CCOC(=O)c1oc2nc(CC(C)C)c3c(c2c1N)CCCC3	Mtb FBA inh 137.1 (no result: RecA splice inh)
Cn1cnnc1SCC(=O)NC1CC1	none (no result: RecA splice inh)
CNC(=O)Oc1cccc(-c2cn3cc(Cl)ccc3n2)c1	none (no result: Mtb UGM inh)
CCCCCCN1C[C@@H](O)[C@H](n2cc(C3CC3)nn2)C[C@@H]1c1ccc(Cl)cc1	none (no result: Rv3671c protease, Mtb UGM inh, Mtb bLac sens, RecA splice inh)
